Compound activity (PubChem)
Rows were chosen to be rich in hits. Some 3.1% of all compounds tested hit in one or more screens of this group.
HIF-2a inh: blocks HIF-2a reporter activity | 786-0 RCC cells HIF-2a reporter, luciferase luminescence, overnight | inhibition, % at 18.8 µM | hit rate 0.72% among 360,000;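 active = inhibition of the luminescence signal of 40% or more relative to plate controls, in a single-dose primary screen at 18.75 µM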
CF NFkB block: blocks PAF-induced NF-kB reporter in cystic fibrosis cells; KKLEB NF-kB-GFP reporter, GFP fluorescence overnight; inhibition, % at 5 µM; hit rate 0.86% among 360,000; AID 588850;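 active = at least 50% inhibition at 5 µM, scaled per plate between neutral and stimulator controls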;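 also: PAF is a Pseudomonas aeruginosa culture filtrate used as stimulus; plate controls were PAF-stimulated DMSO wells for no effect and unstimulated DMSO wells for full effect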
C8 TRAIL sens: caspase-8 TRAIL sensitization; inhibition (viability loss, TRAIL sensitization), % at 10 µM; AID 624354; NB7+C8 cells + TRAIL, ATPlite viability luminescence; hit rate 1% among 360,000;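 active = compounds causing at least 50% loss of cell viability in the single-dose screen, relative to plate controls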
PPC-1+TRAIL kill: compounds killing PPC-1 cancer cells with TRAIL present (potentiator screen, no TRAIL-free arm) | PPC-1 cells + TRAIL, ATPLite viability luminescence | cell killing (% activity), % at 4 µM or 5 µM | AID 1443 | hit rate 0.41% among 220,000;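 active = cell killing above 50% in the first pass at 4 µM, then a duplicate retest at 5 µM averaging 50% or more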;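 also: plate controls were cells with TRAIL plus DMSO for no effect and medium-only wells lacking cells for full effect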
Peg3 promoter: reduces Peg3 promoter-driven luciferase expression in HeLa; inhibition, % at 20 µM; hit rate 1.7% among 360,000; AID 588405; HeLa PEG-Prom luciferase reporter, luminescence, overnight;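 active = inhibition of at least 50% at 20 µM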
KKLEB tox: CF airway cell cytotoxicity counter-screen; KKLEB CF airway cells viability, ATPlite luminescence, overnight; stronger effect = lower value; cells stimulated with P. aeruginosa culture filtrate; hit rate 0.36% among 360,000; AID 602141; activity change (cytotoxicity), % at 5 µM;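 active = corrected activity change at or below -50% at 5 µM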
Mdm2 MdmX conf: confirmation of inhibitors of human Mdm2/MdmX interaction, set 2; shares compounds with HIF-2a inh; SaOS-2 split-luciferase Mdm2/MdmX complementation, luminescence; inhibition, % at 8 µM; hit rate 99% among 740;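 active = mean inhibition of the luminescence signal across two replicates at or above 26 percent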
Target sequence (O15151 whole entry, looked up): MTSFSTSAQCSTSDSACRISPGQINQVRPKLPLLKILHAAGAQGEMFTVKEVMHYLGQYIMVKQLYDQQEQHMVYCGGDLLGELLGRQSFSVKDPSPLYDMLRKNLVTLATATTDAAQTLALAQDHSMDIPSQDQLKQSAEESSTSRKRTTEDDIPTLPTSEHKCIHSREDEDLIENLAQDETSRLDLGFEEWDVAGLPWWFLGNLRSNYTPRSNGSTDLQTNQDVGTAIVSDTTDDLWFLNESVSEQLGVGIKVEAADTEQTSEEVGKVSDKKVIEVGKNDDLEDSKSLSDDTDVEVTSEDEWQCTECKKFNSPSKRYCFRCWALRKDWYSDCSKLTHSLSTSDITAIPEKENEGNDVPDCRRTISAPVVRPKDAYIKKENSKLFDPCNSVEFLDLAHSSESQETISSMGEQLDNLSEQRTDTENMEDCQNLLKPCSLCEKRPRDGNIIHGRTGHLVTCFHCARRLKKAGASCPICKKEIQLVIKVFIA
Target sequence (Q00987 whole entry, looked up): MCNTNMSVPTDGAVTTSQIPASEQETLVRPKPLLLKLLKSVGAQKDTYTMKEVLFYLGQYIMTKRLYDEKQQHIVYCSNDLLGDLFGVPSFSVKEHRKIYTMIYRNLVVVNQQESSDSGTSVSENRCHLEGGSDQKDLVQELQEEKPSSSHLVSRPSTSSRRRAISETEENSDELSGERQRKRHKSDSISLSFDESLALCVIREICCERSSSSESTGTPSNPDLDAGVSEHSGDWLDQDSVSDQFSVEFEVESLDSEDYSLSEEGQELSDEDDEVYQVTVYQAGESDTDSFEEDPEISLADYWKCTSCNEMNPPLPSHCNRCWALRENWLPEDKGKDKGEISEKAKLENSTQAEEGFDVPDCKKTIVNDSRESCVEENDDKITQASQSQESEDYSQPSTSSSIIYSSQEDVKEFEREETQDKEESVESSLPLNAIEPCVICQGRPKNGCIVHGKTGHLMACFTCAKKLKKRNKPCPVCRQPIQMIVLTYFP
HIF-2a inh conf: HIF-2a inhibition, single concentration confirmation. shares compounds with HIF-2a inh. 786-0 RCC cells, HIF-2a luciferase reporter luminescence, overnight. inhibition, % at 18.8 µM. hit rate 56% among 1,800;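 active = mean inhibition across four replicates of at least 40 percent at the single tested concentration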
HIF-1a counter: HIF-1a inhibition counter-screen for HIF-2a hits; shares compounds with HIF-2a inh; MiaPaCa-2 HIF-1a luciferase reporter, desferoxamine, overnight; inhibition, % at 18.8 µM; hit rate 72% among 1,800; AID 651589;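 active = mean inhibition of the reporter signal across four replicates at the single tested dose of 50% or more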
The depositor's hits bear a star; . = not tested or not shown.

SMILES	HIF-2a inh	CF NFkB block	C8 TRAIL sens	PPC-1+TRAIL kill	Peg3 promoter	KKLEB tox	HIF-2a inh conf	HIF-1a counter	others
COc1ccc(S(=O)(=O)NC(=O)C2(C)CCN2C(=O)c2cccc(F)c2)cc1 (configuration not stated)	6	-5	8	.	7	0	.	.
NC(=S)c1cc2ccc(O)cc2oc1=O	12	-24	-10	14	11	-2	.	.
CC1(C)CN(c2ccccc2)C(=O)[C@H]1CC(=O)Nc1ccccc1	2	18	-9	.	-2	3	.	.
COc1ccccc1CN1CC(C(=O)NCc2ncccc2C)CCC1=O (configuration not stated)	-16	7	-10	.	-6	-15	.	.
CCC(=NCCc1c(C)[nH]c2ccc(OC(F)(F)F)cc12)C1=C(O)CC(c2ccccc2)CC1=O (configuration not stated)	28	29	26	-3	38	-17	.	.
O=C(NCc1cccnc1)c1cc(C2CCCN(C(=O)c3cccs3)C2)on1 (configuration not stated)	3	14	-8	.	10	-11	.	.
CCn1c(-c2cc(-c3ccc(C)cc3)nc3ccccc23)n[nH]c1=S	-56	3	6	19	-54	-7	.	.
O=C(O)CCSc1nnc(-c2ccc3c(c2)OCO3)o1	92*	8	4	11	36	-4	96*	80*
C=CCn1cc(C(=O)NCCCN(CC)CC)c(=O)c2cc(S(=O)(=O)N3CCC(C)CC3)ccc21	4	-4	0	.	-13	1	.	.
CNC[C@H](CC1CCCCC1)NC[C@H](CO)NCCc1cccc(C(F)(F)F)c1	2	31	42	.	101*	-19	.	.	Mdm2 MdmX conf=103*
N#CC1c2ccccc2C=CN1C(=O)N(c1ccccc1)c1ccccc1 (configuration not stated)	77*	45	13	.	47	6	6	108*
Cc1c(C(=O)NNC(=O)c2ccccc2O)oc2ccccc12	-106	1	13	.	-23	-7	.	.
COc1cc2c3nnc(-c4ccc(F)cc4)c-3cn(Cc3ccccc3)c2cc1OC	-24	-348	67*	28	103*	11	.	.	Mdm2 MdmX conf=103*
COc1cc(/C=C(/C#N)c2nc3ccccc3[nH]2)ccc1OCC(=O)Nc1ccccc1C(C)C	-11	0	-2	-11	5	5	.	.	Mdm2 MdmX conf=101*
O=C(C=C=Nc1ccccc1)C(=O)N=C=Cc1ccccc1	75*	92*	4	-2	102*	-20	53*	101*
COc1cccc(CNC(=O)COC(=O)c2nc(Cl)c(Cl)c(Cl)c2Cl)c1	58*	30	16	.	90*	-16	32	9
C=C1CCc2c([nH]c3ccc(OCC(C)C)cc23)C1=O	96*	29	89*	.	103*	-21	-6	67*
Cc1ccc(S(=O)(=O)N2CCCC(c3nc4c(nnn4Cc4ccc5c(c4)OCCO5)c(=O)[nH]3)C2)cc1 (configuration not stated)	14	4	1	.	42	5	.	.
C[C@@H]1CN([C@@H](C)CO)C(=O)CCCn2nncc2CO[C@H]1CN(C)S(=O)(=O)c1ccccc1F	6	4	-5	.	4	-4	.	.
O=C(Nc1ccc(S(=O)(=O)Nc2nccs2)cc1)c1cccc(N2C(=O)c3ccccc3C2=O)c1	4	-5	8	18	-12	-4	.	.
Cn1cc([N+](=O)[O-])c(C(=O)Nc2nc(-c3ccc(Cl)cc3)cs2)n1	94*	89*	94*	48	106*	-95*	86*	105*
N#Cc1c(N)nc(Sc2ccc(Cl)cc2)c(C#N)c1-c1ccccc1Cl	47*	46	15	0	52*	-16	16	45
C#CCn1c(S(=O)(=O)Cc2ccc(C)cc2)nc(-c2ccccc2)c1-c1ccccc1	-17	-16	6	17	33	16	.	.	Mdm2 MdmX conf=100*
Cc1cccc([N+](=O)[O-])c1NC(=O)CSc1nnc2ccccn12	5	-20	-10	.	-8	6	.	.
CCC(=O)Nc1cccc(C(=O)/C=C/c2ccccc2)c1	44*	3	-14	17	102*	-10	-46	101*
SMILES	HIF-2a inh	CF NFkB block	C8 TRAIL sens	PPC-1+TRAIL kill	Peg3 promoter	KKLEB tox	HIF-2a inh conf	HIF-1a counter	others
CC[C@H](C)[C@@H](CNC)NC[C@@H](Cc1ccc(O)cc1)NCC(C)(C)C	3	-35	5	.	-11	-2	.	.
CC(OC(=O)c1ccc(S(C)(=O)=O)c([N+](=O)[O-])c1)C(=O)NC1C2CC3CC(C2)CC1C3 (configuration not stated)	93*	95*	73*	.	95*	-47	87*	100*
CCCCNC(=O)c1ccc2nc(CC)c(N(CC)CCN(C)C)n2c1	8	-5	-3	.	11	11	.	.
O=C(Nc1ccc(Cl)cc1)c1cc2c(cc1O)[nH]c1ccccc12	-75	67*	16	2	54*	-63*	.	.	Mdm2 MdmX conf=102*
CCc1ccccc1-n1nnnc1SCC(=O)Nc1ccc(N2CCN(C)CC2)cc1	-11	0	9	.	-11	3	.	.
Cc1ccc(S(=O)(=O)/N=C(\Sc2ccccc2)c2ccccc2)cc1	43*	1	-2	6	56*	3	56*	49
NNC(=O)c1cccc(COc2ccc3c(c2)CCC3)c1	68*	1	46	41	-42	2	53*	-115
COc1ccc(S(=O)(=O)NCC2CC3C=CC2C3)cc1OC (configuration not stated)	12	12	1	.	19	-14	.	.
O=C(O)c1cccc(CSc2nnc(-c3ccc(Cl)cc3)o2)c1	70*	-9	1	.	-40	5	80*	26
O=[N+]([O-])c1c(Nc2ccccc2O)cc(N2CCOCC2)c2nonc12	51*	-5	2	24	24	-14	23	72*
Nc1ccc(C(=O)N/N=C/c2sc(N3CCOCC3)nc2-c2ccccc2)cc1	3	-22	-6	7	-5	7	.	.
COc1ccc(-c2sc(Nc3ccccc3)n[n+]2-c2ccc(F)cc2)cc1Br	-57	-23	21	.	-49	16	.	.
CCOC(=O)CCNC(=O)N1CCCC(N(C)CCc2ccc(OC)c(OC)c2)C1 (configuration not stated)	12	-5	-13	.	17	7	.	.
CCN(CC)S(=O)(=O)c1ccc(N/N=C/c2ccc(O)cc2O)nc1	2	-1	18	52*	42	4	.	.	Mdm2 MdmX conf=87*
